We go through 36 compounds from PubChem BioAssay.

Each structure is given as a SMILES string.

Sequence of Streptavidin (Streptomyces avidinii) (P22629 whole entry, looked up): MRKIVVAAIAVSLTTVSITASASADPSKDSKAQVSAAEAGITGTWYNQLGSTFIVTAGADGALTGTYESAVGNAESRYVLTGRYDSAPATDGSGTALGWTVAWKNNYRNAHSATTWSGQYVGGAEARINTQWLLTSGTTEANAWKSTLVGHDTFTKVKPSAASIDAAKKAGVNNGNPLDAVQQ

One assay concerns the target Streptavidin (Streptomyces avidinii) (UniProt P22629). Kind of assay: streptavidin binders on small-molecule microarray, primary screen, artefact control for SMM compound annotation, biophysical, 635/667 nm fluorescence (AID 1147).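 Also: signal reflects streptavidin binding to arrayed compounds as a control protein.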 The settings on record: streptavidin binding, higher = more signal.
Turning to `O=C(NC1CC1)[C@@H]1c2ccccc2C(=O)N(Cc2ccccc2)[C@H]1c1ccc(CO)cc1`, the composite z-score is -0.928.
On the same count and under the same terms, then `CC[C@H]1C2=C3C(CC[C@H]4C(OCc5ccc(F)cc5C(F)(F)F)OC[C@](C)([C@@H]34)N(C(=O)OC(C)(C)C)C2)C2COC(=O)OCC21` (some centres not stated), with 1.44; and `COC(=O)[C@]1(CCS(=O)(=O)c2ccccc2)N=C(c2ccc(OCCCO)cc2)O[C@@H]1c1ccccc1CN=[N+]=[N-]`, with 0.379.
On the same count and under the same terms, to `C=CCOC(=O)[C@@H]1[C@H]2C(=O)O[C@H](c3ccccc3)[C@H](c3ccccc3)N2[C@H](c2ccc(OCCOC(=O)[C@H]3C[C@H]4C(=O)N[C@@H](CCCCNC(C)=O)C(=O)N4[C@H]3c3cccc(OCCO)c3)cc2)[C@@]12C(=O)Nc1ccc(I)cc12` belongs 0.356.
Same read-out and setting: then `O=C1OCCC=C[C@H]2OC34C=CCN(c5ccc(Cl)cc5)C(=O)[C@H]3N(CCCCCO)C(=O)[C@@H]4C12` (some centres not stated), with -0.654; and `COc1ccc(C(O)C2C=CC3C(=O)N(Cc4ccccc4)C(=O)C3N2n2cnnc2)c2ccccc12` (configuration not stated), with -0.677.

System in another assay: not listed separately
Kind of assay: small-molecule binders of probe aInhba, primary screen, biochemical, small-molecule microarray, 635/667 nm fluorescence (AID 1148).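 Also: score merges 667nm spot fluorescence with signal-to-noise for antibody binding to printed compounds.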 The settings on record: higher = more signal.
In the case of `COCCOC(=O)N1C(=O)[C@@]2(c3cc(C#CC4(O)CCCCCC4)ccc31)[C@H](C(N)=O)[C@H]1C(=O)O[C@H](c3ccccc3)[C@H](c3ccccc3)N1[C@@H]2c1ccccc1OCCO`, the composite z-score is -0.522.
Same read-out and setting: then `C=CCN1C(=O)[C@@]2(O[C@@H](CCO)[C@H]([Si](C)(C)c3ccc(OC)cc3)[C@H]2C)c2cc(N3C(=O)c4ccccc4Oc4ccccc43)ccc21`, with -0.102; and `C[C@]1(C(=O)NC2CC2)c2ccccc2C(=O)N(Cc2ccc(OC(F)(F)F)cc2)[C@H]1c1ccc(CO)cc1`, with 0.152; and `CC(C)(C)OC(=O)CC[C@]1(C(=O)N2CCOCC2)N=C(c2ccc(OCCCO)cc2)O[C@H]1c1ccccc1`, with -0.152.
On the same count and under the same terms, then `C=C[C@@H](C)[C@H](OC(=O)Nc1ccc(SC)cc1)c1ccc(OCCO)cc1`, with -0.259.
Still for that read-out and setting: then `COC(=O)[C@@]1(Cc2ccc(OC)cc2)[C@H]2c3cc(C(=O)N4CCCC4)n(CCc4cc5ccccc5[nH]4)c3C[C@H]2CN1C(=O)c1ccccc1`, with 0.352; and `C=CCNC(=O)[C@@H]1[C@H]2C(=O)O[C@H](c3ccccc3)[C@H](c3ccccc3)N2[C@H](c2ccc(OCCO)cc2)[C@@]12C(=O)N(C(=O)OCCOC)c1ccc(C#CC3=CCCCC3)cc12`, with 0.104; and `CC(C)C(CO)N1C(=O)[C@]2(C)C3C(=O)OCCC/C=C\[C@H]3OC23C=CCN(c2ccc(Cl)cc2)C(=O)[C@@H]13` (some centres not stated), with -0.128.
Compound `C=CC[C@H](OC(=O)Nc1ccc(OC)cc1)c1ccc(O)c2ccccc12` yielded a composite z-score of 0.0275.
On the same count and under the same terms, then `COc1cc(CO)cc(I)c1O[C@H]1C=C(C(=O)NCCO)C[C@@H](N(Cc2ccc(F)cc2)C(=O)C2CCCO2)[C@@H]1O` (some centres not stated), with -0.227; and `CCCC[C@@H]1C[C@H]1[C@@H](NC(=O)c1ccccc1)c1ccc(Cl)cc1`, with -0.322; and `CN(C)CCCNC(=O)[C@@H]1c2ccccc2C(=O)N(CC23CC4CC(CC(C4)C2)C3)[C@H]1c1ccc(CO)cc1`, with 0.016.
Same read-out and setting: to `CC(=O)N1Cc2ccccc2C[C@]2(N=C(c3ccc(OCCCO)cc3)O[C@@H]2c2ccccc2)C1=O` belongs 0.12.
The same measure, in the same setting: then `C=CCOC(=O)[C@H]1[C@@H]2C(=O)O[C@@H](c3ccccc3)[C@@H](c3ccccc3)N2[C@@H](c2ccc(OCCOC(=O)[C@H]3C[C@H]4C(=O)N[C@@H](Cc5ccccc5)C(=O)N4[C@H]3c3ccc(O)cc3)cc2)[C@]12C(=O)Nc1ccc(I)cc12`, with -0.0567; and `COC(=O)C1(Cc2ccccc2)C=C2C(=C(C(C)C)C(=O)C2C)CN1` (configuration not stated), with 0.147.
For the compound `C=CC[C@]12N=C(c3ccc(OCCCO)cc3)O[C@H]1c1ccccc1N(C)C2=O`, the composite z-score came out at 0.435.
Same read-out and setting: to `CC=CC(O)C1C=CC2C(=O)N(C)C(=O)C2N1N1CCCCC1` (configuration not stated) belongs -0.15.
Same read-out and setting: then `CCCNC(=O)[C@@]1(c2ccc([N+](=O)[O-])cc2)CC(=O)N(C2CCCCC2)[C@@H]1c1ccc(CO)cc1I`, with 0.306.
As for `O=C1C[C@@](C(=O)NCC(F)(F)F)(c2ccc([N+](=O)[O-])cc2)[C@@H](c2ccc(CO)cc2)N1C1CCCCC1`, the composite z-score is 0.101.
The compound `CCOC(=O)C[C@H]1[C@H](OC(=O)c2ccccc2-c2ccccc2)[C@@H](NC(=O)CC(C)C)c2cc(OCCCO)ccc2N1C(=O)c1ccc2ccccc2n1` came in with a composite z-score of -0.016.
Consider `COc1ccc(C(O)C2C=CC3C(=O)N(C)C(=O)C3N2N2CCCCC2)cc1` (configuration not stated), for which the composite z-score was 0.158.
The same measure, in the same setting: to `CCCCC(CC)C(O)C1C=CC2C(=O)N(c3ccccc3)C(=O)C2N1Nc1ccc([N+](=O)[O-])cc1` (configuration not stated) belongs 0.32; to `C=C(C(=O)CC[C@H](OC(C)=O)c1cccc(OCCO)c1)C(C)C`, -0.0719.
Still for that read-out and setting: then `C=C(/C(=C/C[C@@H](OC(=O)c1ccncc1)c1ccccc1OCCO)c1cc(C(=O)OC)ccc1OC)C(C)C`, with 0.0498.
Same read-out and setting: then `COc1ccc([Si](C)(C)[C@H]2[C@H](CCn3cc([C@H](O)c4ccccc4)nn3)O[C@@]3(C(=O)N(Cc4ccc(N5CCOC5=O)cc4)c4ccccc43)[C@@H]2C)cc1`, with -0.208.
For the compound `CC(C)OC(=O)CC(=O)CC(O)c1cccc(C#N)c1` (configuration not stated), the composite z-score is 0.0841.
Still for that read-out and setting: then `COc1cc(CO)cc(I)c1O[C@H]1C=C(C(=O)NCCO)C[C@@H](NCc2ccccc2F)[C@@H]1O`, with -0.128; and `CC(C)CN1C(=O)[C@@]2(Cc3ccccc31)c1ccccc1C(=O)N(Cc1ccccc1C(F)(F)F)[C@H]2c1ccc(CO)cc1`, with -0.182.
On the same count and under the same terms, then `CCOC(=O)[C@@H]1[C@@H]2C(=O)N(CC)C(=O)[C@@H]2C[C@@H]1Sc1ccccc1`, with 0.0357.
Same read-out and setting: then `C=CC[C@@H](OC(=O)Nc1ccc(OC)cc1)c1ccc(OCCO)cc1`, with -0.237.
Regarding `O=C(NC1CC1)[C@@H]1c2ccccc2C(=O)N(Cc2ccccc2)[C@H]1c1ccc(CO)cc1`, the composite z-score stood at 0.0111.
Still for that read-out and setting: to `CC[C@H]1C2=C3C(CC[C@H]4C(OCc5ccc(F)cc5C(F)(F)F)OC[C@](C)([C@@H]34)N(C(=O)OC(C)(C)C)C2)C2COC(=O)OCC21` (some centres not stated) belongs 0.0003; to `COC(=O)[C@]1(CCS(=O)(=O)c2ccccc2)N=C(c2ccc(OCCCO)cc2)O[C@@H]1c1ccccc1CN=[N+]=[N-]`, 0.0655.
On the same count and under the same terms, to `C=CCOC(=O)[C@@H]1[C@H]2C(=O)O[C@H](c3ccccc3)[C@H](c3ccccc3)N2[C@H](c2ccc(OCCOC(=O)[C@H]3C[C@H]4C(=O)N[C@@H](CCCCNC(C)=O)C(=O)N4[C@H]3c3cccc(OCCO)c3)cc2)[C@@]12C(=O)Nc1ccc(I)cc12` belongs -0.0313; to `O=C1OCCC=C[C@H]2OC34C=CCN(c5ccc(Cl)cc5)C(=O)[C@H]3N(CCCCCO)C(=O)[C@@H]4C12` (some centres not stated), -0.0986; to `COc1ccc(C(O)C2C=CC3C(=O)N(Cc4ccccc4)C(=O)C3N2n2cnnc2)c2ccccc12` (configuration not stated), -0.0136.
